MEKK2 WT-MEK5: raises or lowers MEK5 binding to wildtype human MEKK2 PB1 domain | Q9Y2U5 | AID 1531 | actives 1.1% (n = 290,000) | binding response (% of control), % at 10 µM | bead flow cytometry, Alexa488-MEK5 binding to MEKK2 WT; actives lie on both sides; in the data active means binding response below about 67% or above about 130%
CRFR2-BP ag: CRF-BP/CRF-R2 complex agonism; HEK293 CRF-R2/CRF-BP, calcium dye fluorescence (FLIPR); percent of saturating CRF peptide response; activation, % at 13.2 µM; actives 0.46% (n = 350,000); AID 588473;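 active means activation of at least 50%, plus an integration ratio under a set limit after plate pattern correction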;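 further: plate controls were neutral control wells without compound for no effect and CRF at EC100 for full effect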
CRFR2-BP antag: antagonists of CRF-binding protein/CRF-R2 receptor complex | HEK293 CRF-R2/CRF-BP, CRF-induced calcium fluorescence | actives 0.59% (n = 350,000) | AID 588475 | inhibition, % at 11.8 µM;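 active means inhibition of the ligand-induced calcium signal above about 50% at the single tested concentration, limit read from the data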
MEKK2mut PB1 HTS: signal of MEK5 binding to mutant human MEKK2 PB1 domain. AID 1530. actives 0.35% (n = 290,000). bead flow cytometry, Alexa488-MEK5 binding to MEKK2 mutant. percent response, % at 10 µM; in the data active means percent response above about 24%, passing the limit was not always enough
MEKK3 PB1 HTS: modulators (inhibitors or enhancers) of MEK5 binding to human MEKK3 PB1 domain; actives 1.4% (n = 290,000); binding response (% of control), % at 10 µM; bead-based flow cytometry, Alexa488-MEK5 binding to MEKK3; actives lie on both sides; 0 = blocked by unlabeled MEK5, 100 = vehicle; Q99759;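 active means binding response more than 3 SD above or below the average of its plate-row segment, actives on both sides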;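 further: Alexa488 bead fluorescence after subtracting the streptavidin-only scavenger bead signal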
ABCB6 inh MLPCN: human ABCB6 transporter inhibition; Q9NP58; K562-ABCB6 porphyrin accumulation, flow cytometry, 1 h; hits give low values; fluorescence ratio to DMSO, % at 10 µM; actives 0.19% (n = 360,000);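 active means fluorescence ratio to DMSO below 75%, the collection mean minus 3 SD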;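 further: signal is porphyrin accumulated inside mitochondria; 100% equals median channel fluorescence of DMSO control wells; lower ratio means ABCB6 inhibition with less porphyrin fluorescence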
Target sequence (Q9NP58 whole entry, looked up): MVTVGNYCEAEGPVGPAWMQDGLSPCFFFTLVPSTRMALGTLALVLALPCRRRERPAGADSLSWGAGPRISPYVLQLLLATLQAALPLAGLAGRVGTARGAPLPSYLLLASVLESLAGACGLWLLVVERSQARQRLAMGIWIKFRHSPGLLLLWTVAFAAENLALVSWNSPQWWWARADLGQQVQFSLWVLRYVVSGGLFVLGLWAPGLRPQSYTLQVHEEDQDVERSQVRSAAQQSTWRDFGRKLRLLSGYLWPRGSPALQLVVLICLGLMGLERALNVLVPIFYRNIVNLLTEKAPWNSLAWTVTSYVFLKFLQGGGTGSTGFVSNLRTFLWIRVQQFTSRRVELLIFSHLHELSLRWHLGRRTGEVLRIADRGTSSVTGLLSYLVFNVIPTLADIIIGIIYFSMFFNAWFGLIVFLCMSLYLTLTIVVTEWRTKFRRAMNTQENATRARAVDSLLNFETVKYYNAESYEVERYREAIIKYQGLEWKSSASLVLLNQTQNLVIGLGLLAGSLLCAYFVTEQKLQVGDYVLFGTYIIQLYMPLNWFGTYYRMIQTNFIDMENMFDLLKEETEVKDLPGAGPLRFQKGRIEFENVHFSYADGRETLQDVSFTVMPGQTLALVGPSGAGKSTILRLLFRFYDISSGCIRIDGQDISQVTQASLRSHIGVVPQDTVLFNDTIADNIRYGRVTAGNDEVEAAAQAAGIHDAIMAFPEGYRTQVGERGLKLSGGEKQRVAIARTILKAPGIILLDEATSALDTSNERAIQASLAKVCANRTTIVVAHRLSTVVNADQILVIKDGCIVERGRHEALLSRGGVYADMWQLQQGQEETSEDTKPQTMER
MEKK2wt confirm: raises or lowers MEK5 binding to wildtype human MEKK2, retest | shares compounds with MEKK3 PB1 HTS | bead flow cytometry, Alexa488-MEK5 binding to MEKK2 WT; actives lie on both sides | binding response (% of control), % at 10 µM | actives 2.4% (n = 5,900) | AID 1892; in the data active means binding response below about 16% or above about 210%; inactive means in between
MEKK2mut-MEK5: signal of MEK5 binding to mutant human MEKK2, retest; shares compounds with MEKK3 PB1 HTS; bead flow cytometry, Alexa488-MEK5 binding to MEKK2 mutant; percent response, % at 10 µM; actives 2% (n = 5,900); AID 1893; in the data active means percent response mostly above about 71%, no sharp cut-off; inactive means mostly below about 38%;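 further: higher means compound restores mutant binding toward wildtype level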
MEKK3-MEK5 inh: MEKK3-MEK5 PB1 inhibition, single concentration confirmation; shares compounds with MEKK3 PB1 HTS; bead flow cytometry, Alexa488-MEK5 binding to MEKK3; hits give low values; binding response (% of control), % at 10 µM; actives 1.8% (n = 5,900);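 active means binding response below 72% of control, or above a set upper limit, though filed actives all read lower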;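 further: 100% = DMSO only wells and 0% = binding blocked by excess unlabeled MEK5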
* marks the source's active call; other numbers are inactive results; · = no result shown; [ ] = remark or other dose. Sampled rows, rich in hits. Any-hit rate of the full collection: about 2.9%.

SMILES | MEKK2 WT-MEK5 | CRFR2-BP ag | CRFR2-BP antag | MEKK2mut PB1 HTS | MEKK3 PB1 HTS | ABCB6 inh MLPCN | MEKK2wt confirm | MEKK2mut-MEK5 | MEKK3-MEK5 inh
COc1ccccc1NC(=S)NC1CCCCC1 | 102 | -5 | 26 | 1 | 101 | 100 | · | · | ·
O=C(C1=C[C@@H](c2ccc(C(F)(F)F)cc2)C[C@@H](OCCCCO)O1)N1CCN(Cc2ccccc2)CC1 | 103 | -1 | 7 | 2 | 73*[inhibitor] | 92 | 107 | 3 | 104
CCCCN(C)CCNC(=O)c1ccc(Cn2c(=S)[nH]c3ccc(Br)cc3c2=O)cc1 | 171* | 3 | -32 | 34 | 108 | 98 | 191 | 55 | 114
COc1ccc(Cl)cc1C(=O)NNC(=O)CCNS(=O)(=O)c1ccccc1 | · | -1 | -5 | · | · | 93 | · | · | ·
COc1ccc(C(OC(=O)c2ccco2)C(=O)NC(C)(C)C)cc1 (stereo not given) | 120 | -1 | 0 | 6 | 139* | 96 | 98 | -6 | 101
Cc1oc(-c2cccc(Cl)c2)nc1CSc1nc2c(c(=O)[nH]1)CCC2 | 100 | -1 | 7 | 13 | 107 | 100 | · | · | ·
CCOC(=O)N1CCN(CC(O)COc2ccccc2[N+](=O)[O-])CC1 (stereo not given) | 105 | 2 | 35 | 9 | 100 | 96 | · | · | ·
CCOC(=O)c1c(/N=C/c2cc(OC)cc([N+](=O)[O-])c2O)sc(C)c1C | 103 | 0 | 8 | 0 | 135* | 121 | 104 | 3 | 98
COc1ccc(C(O)Cn2ccsc2=NC(C)=O)cc1 (stereo not given) | 99 | 3 | -2 | 2 | 100 | 98 | · | · | ·
O=C(O)C1=C[C@@H](c2csc3ccccc23)C[C@@H](OCc2ccc(CO)cc2)O1 | 103 | -1 | 12 | 2 | 100 | 101 | · | · | ·
C[N+]1(CCC(=O)c2ccccc2)CCCCC1 | 2.0*[inhibitor] | -2 | -28 | -13 | 2.0*[inhibitor] | 95 | 117 | 11 | 114
O=C(N/N=C\C=C\c1ccc2c(c1)OCO2)c1cccnc1 | 109 | 0 | 19 | 1 | 135* | 94 | 103 | 0 | 101
Cc1ccc(C(=O)N2CCN(c3ccc([N+](=O)[O-])cc3-n3cccc3)CC2)cc1 | 106 | 0 | -11 | 29 | 127 | 98 | · | · | ·
COc1cccc(NC(=O)COC(=O)CCn2c(C)csc2=O)c1 | · | -1 | 1 | · | · | 98 | · | · | ·
Cc1cc([N+](=O)[O-])ccc1NC(=O)c1cc2ccccc2o1 | 104 | 4 | -13 | 18 | 106 | 96 | · | · | ·
O=c1cc(CO)oc(CN2CCN(Cc3ccccc3)CC2)c1O | 135* | 4 | 0 | 14 | 116 | 94 | 101 | 0 | 99
CCSC1=N/C(=C\c2ccccc2)C(=O)N1c1ccc(OC)cc1 | 70 | 3 | -5 | -13 | 74*[inhibitor] | 90 | 100 | 1 | 107
CCOC(=O)c1ccc(N(CC2CO2)S(=O)(=O)c2ccc(C)cc2)cc1 (stereo not given) | · | 3 | 2 | · | · | 106 | · | · | ·
CC(C)C(=O)Nc1nnc(SCC(=O)NC2CC2)s1 | 11*[inhibitor] | -3 | -9 | -15 | 7.0*[inhibitor] | 99 | 100 | -4 | 101
COc1ccc(/C=C/c2noc(-c3ccccc3O)n2)cc1 | 106 | 7 | 12 | 0 | 131* | 96 | 94 | 0 | 98
Cc1ccc(OCCSc2nc3ccccc3n2CCC(=O)O)cc1 | 111 | -1 | -9 | 10 | 113 | 96 | · | · | ·

Source: PubChem (several laboratories)
